Values joined by “and” are separate entries in the source; they are usually repeats but may differ in a detail not shown here. Equal entries are not always repeated. In all, about 6,400 compounds went through this assay and about 610 (9.5%) were called active. No stated cut-off is given here; in the data, active means activity change below about -70%; inconclusive means no clear call, values can overlap the other calls; inactive means above that. For the sample, actives were picked, then their nearest neighbours and some compounds at random. The source holds several records for some structures; these can differ, active in one and inactive in another.
test: Toxoplasma gondii ME49Luc growth in HeLa cells, luciferase, no IFN-y, primary screen (AID 1259421); conditions: T. gondii ME49Luc in HeLa, 72 h, stronger effect = lower value, concentration not given here

SMILES | activity change, negative = inhibition
N#CC(Cc1ccc(O)cc1)c1ccc(O)cc1 (stereo not drawn) | 6.16% (inactive) and 5.25% (inactive)
CCCCC(C)(C)[C@H](O)/C=C/[C@H]1[C@H](O)CC(=O)[C@@H]1C/C=C\CCCC(=O)O | 16.3% (inactive)
Cc1c[nH]c(=O)n(CCCN2CCN(c3ccccc3OCC(F)(F)F)CC2)c1=O | 2.85% (inactive) and 2.68% (inactive)
CCN(CC)CCNC(=O)c1ccc(NC(C)=O)cc1 | 6.42% (inactive) and 2.78% (inactive)
N#C/C(=C\c1ccc(O)c(O)c1)C(=O)NC1CCC(CC2CCC(NC(=O)/C(C#N)=C/c3ccc(O)c(O)c3)CC2)CC1 (stereo not drawn) | -83.2% (active)
c1ccc(-c2ccc(C(c3ccccc3)n3ccnc3)cc2)cc1 (stereo not drawn) | -68.3% (inactive) and -81.5% (active)
CC(C)n1nc(-c2cc3cc(O)ccc3[nH]2)c2c(N)ncnc21 | -50.4% (inactive)
CC(C)(C)/[N+]([O-])=C/c1ccc(S(=O)(=O)O)cc1S(=O)(=O)O | 8.6% (inactive)
N=[N+]=CC(=O)CC[C@H](N)C(=O)O | 0.432% (inactive)
CC1(C)C(=O)C=C[C@@]2(C)C1CC(=O)[C@]1(C)C2CC[C@@]2(C)[C@H](c3ccoc3)OC(=O)[C@H]3O[C@]321 (stereo partly drawn) | 30.3% (inactive)
COc1ccc(Nc2ccn(-c3ccccc3)n2)cc1 | 404% (inactive)
COc1ccccc1Oc1c(NS(=O)(=O)c2ccc(C)cn2)nc(-c2ccncc2)nc1OC | 7.32% (inactive)
CC(=O)OC[C@H]1O[C@@H](n2ccc(=O)[nH]c2=O)[C@H](OC(C)=O)[C@@H]1OC(C)=O | 8.3% (inactive)
Fc1ccc(C2CCNCC2COc2ccc3c(c2)OCO3)cc1 (stereo not drawn) | 28.3% (inactive)
Cc1cc(C#N)cc(C)c1Oc1nc(Nc2ccc(C#N)cc2)nc(N)c1Br | -89.7% (active)
CCCC(O)C(CC)CO (stereo not drawn) | 5.56% (inactive)
C[C@@H]1O[C@@H](O[C@@H]2[C@H](Oc3cc(O)c(C(=O)CCc4ccc(O)cc4)c(O)c3)O[C@H](CO)[C@@H](O)[C@@H]2O)[C@H](O)[C@H](O)[C@H]1O | 5.31% (inactive)
COC(=O)N1CCN(Cc2cccc(NC(=O)Nc3ccc(C)nc3)c2F)CC1 | 9.25% (inactive)
Cc1ccc([N+](=O)[O-])cc1S(=O)(=O)N(C)/N=C/c1cnc2ccc(Br)cn12 | -80.3% (active)
O=C(O)c1cccnc1Nc1cccc(C(F)(F)F)c1 | 5.33% (inactive) and 7.04% (inactive)
CC(=O)NC(Cc1c[nH]c2ccccc12)C(=O)OCc1cc(C(F)(F)F)cc(C(F)(F)F)c1 (stereo not drawn) | -1.95% (inactive)
Cc1nc2sccn2c(=O)c1CCN1CCC(=C(c2ccc(F)cc2)c2ccc(F)cc2)CC1 | -60.2% (inactive) and 18.5% (inactive)
CN(C)CC/C=C1\c2ccccc2Sc2ccc(Cl)cc21 | -58.2% (inactive)
COC(=O)[C@H](NC(=O)c1cc(-c2ccccc2)nc2ccccc12)c1ccccc1 | 9.5% (inactive) and 19.2% (inactive)
NC(=S)N=Nc1ccc(NN=C(N)N)cc1 | 5.33% (inactive)
NCCNS(=O)(=O)c1cccc2c(Cl)cccc12 | -0.625% (inactive)

SMILES | activity change, negative = inhibition
Nc1nccc2c1ncn2[C@@H]1C=C(CO)[C@@H](O)[C@H]1O | -74.6% (active) and -68.5% (inactive)
Cn1cnnc1Sc1c([N+](=O)[O-])ncn1C | 23.4% (inactive) and 9.93% (inactive)
N#Cc1ccccc1OCC(O)CNCCNC(=O)Nc1ccccc1 (stereo not drawn) | 10.2% (inactive) and -13.2% (inactive)
C=CC(=O)Nc1cccc(Oc2nc(Nc3ccc(N4CCN(C)CC4)cc3)ncc2Cl)c1 | -59.1% (inactive)
CCCCCCCCCCC(C)(C)C(=O)Nc1c(OC)cc(OC)cc1OC | 16.9% (inactive)
COc1ccc(/C=C/c2cc(O)cc(O[C@@H]3O[C@H](CO)[C@@H](O)[C@H](O)[C@H]3O)c2)cc1 | 12.1% (inactive)
CC(C)C1CCC(C(=O)N[C@H](Cc2ccccc2)C(=O)O)CC1 (stereo partly drawn) | 20.3% (inactive)
CC[C@H](CC#N)OC(=O)N[C@@H](C)c1cccc(NC(=O)Nc2ccc(-c3cnco3)c(OC)c2)c1 | -82% (active)
Cc1cc(CC(C)CC(C)(C)C)n(O)c(=O)c1 (stereo not drawn) | -84.1% (active)
Cc1cc(O)cc(=O)o1 | 2.59% (inactive)
CC(=O)OCC(=O)[C@@]1(O)CCC2C3CCC4=CC(=O)CC[C@]4(C)[C@@]3(F)[C@@H](O)C[C@@]21C (stereo partly drawn) | -4.8% (inactive)
CCc1cnn2c(NCc3ccc[n+]([O-])c3)cc(N3CCCC[C@H]3CCO)nc12 | -74.2% (active)
CCOC(=O)C12CC1/C(=N/O)c1ccccc1O2 (stereo not drawn) | 10.1% (inactive)
COc1ccc(CCCn2ncc3c2nc(N)n2nc(-c4ccco4)nc32)cc1 | -11.7% (inactive)
CN(C)C(=N)N=C(N)N | 11% (inactive) and -0.508% (inactive)
Cc1cc(O)cc2c1O[C@](C)(CCC[C@H](C)CCC[C@H](C)CCCC(C)C)CC2 | -4.66% (inactive)
OCCNCCCOc1cccc(Cl)c1Cl | -43.4% (inactive) and 19.3% (inactive)
CCCn1c(=O)[nH]c(=O)c2[nH]cnc21 | 6.86% (inactive)
O=C(O)Cc1csc(-c2ccc(Cl)cc2)n1 | 15.8% (inactive)
CC(NC(=O)Cc1cc(F)cc(F)c1)C(=O)NC(C(=O)OC(C)(C)C)c1ccccc1 (stereo not drawn) | 5.05% (inactive)
CSc1nc(NC2CCCC2)c([N+](=O)[O-])c(NC2CCCC2)n1 | 15.2% (inactive) and 17.7% (inactive)
CCN(CC)c1ccc(C(=C2C=CC(=[N+](CC)CC)C=C2)c2ccccc2)cc1 | -79.9% (active)
CCC(CC)C(c1ccc(Nc2nc3ccccc3s2)cc1)n1cncn1 (stereo not drawn) | 4.5% (inactive)
CCC(=O)NS(=O)(=O)c1ccc(-c2c(-c3ccccc3)noc2C)cc1 | 23.5% (inactive)
CCCCCCCCNC(=O)C(Cc1ccc(OCc2ccncc2)cc1)NC(=O)C1CCC(CN)CC1 (stereo not drawn) | 20.5% (inactive)
C=CCn1c(=O)c2cnc(Nc3ccc(N4CCN(C)CC4)cc3)nc2n1-c1cccc(C(C)(C)O)n1 | -82.2% (active)

SMILES | activity change, negative = inhibition
CC[C@H](C)n1cc(C)c2c(C(=O)NCc3c(C)cc(C)[nH]c3=O)cc(-c3ccc(N4CCNCC4)nc3)cc21 | 1.27% (inactive)
CNC(=O)c1c(F)cccc1Nc1nc(Nc2cc3c(cc2OC)CCN3C(=O)CN(C)C)nc2[nH]ccc12 | -10.7% (inactive)
COC(=O)[C@H](CC(C)C)NC(=O)[C@@H](N)CC(C)C | 4.82% (inactive)
C[C@]12CC[C@@H]3c4ccc(O)cc4CC[C@H]3[C@@H]1CC[C@@H]2O | -81.4% (active) and -83.1% (active)
Cc1cc(S(=O)(=O)O)c2c(C)ccc(C(C)C)cc1-2 | 0.707% (inactive)
CN1CCN(c2ccc(OC(F)(F)F)c(Nc3ncc4c(n3)-c3c(c(C(N)=O)nn3CCO)CC4)c2)CC1 | -90.8% (active)
c1ccc(CN2CCC3(CCc4ccccc43)CC2)cc1 | 16.7% (inactive) and 4.6% (inactive)
CC(=O)C1(O)Cc2c(O)c3c(c(O)c2C(OC2CC(N)C(O)C(C)O2)C1)C(=O)c1c(O)cccc1C3=O (stereo not drawn) | -82.5% (active)
C[C@@H]1CCCN1CCc1cc2cc(-c3ccc(C#N)cc3)ccc2o1 | 3.6% (inactive)
Nc1nc2c(cnn2CCc2ccccc2)c2nc(-c3ccco3)nn12 | 16.9% (inactive) and 59.6% (inactive)
Cn1c(C#N)ccc1-c1ccc2c(c1)C(C)(C)OC(=S)N2 | -80.3% (active)
CC(=O)c1ccc(NS(C)(=O)=O)c(Oc2ccc(F)cc2F)c1 | 22.3% (inactive)
CCN(CC)CC(=O)Oc1ccc(NC(C)=O)cc1 | 7.5% (inactive)
Cc1ccc(NC(=O)c2ccc(CN3CCN(C)CC3)cc2)cc1Nc1nc(-c2cccnc2)cs1 | 47.7% (inactive)
CCc1cnc(N2CCC(c3nc(COc4ccc(-n5cnnn5)cc4)cs3)CC2)nc1 | -26.5% (inactive)
S=c1nc[nH]c2nc[nH]c12 | -59.8% (inactive)
C[C@@H]1C(SC2CN(C3=NCCS3)C2)=C(C(=O)OCOC(=O)C(C)(C)C)N2C(=O)[C@H]([C@@H](C)O)[C@H]12 | 3.05% (inactive)
CC(=O)N1CCCC1C(=O)O (stereo not drawn) | 6.22% (inactive)
CC(=O)N[C@H]1CSSC[C@@H](C(N)=O)NC(=O)[C@H](C(C)C)NC(=O)[C@H](C)NC(=O)[C@H](Cc2cnc[nH]2)NC1=O | -4.46% (inactive)
O=C(/C=C/c1ccccc1)NC(NC(=S)Nc1ccc(Cl)cc1)C(Cl)(Cl)Cl (stereo not drawn) | -82.6% (active)
CO[C@H]1C=CO[C@@]2(C)Oc3c(C)c(O)c4c(O)c(c(/C=N/N5CCN(C6CCCC6)CC5)c(O)c4c3C2=O)NC(=O)/C(C)=C\C=C[C@H](C)[C@H](O)[C@@H](C)[C@@H](O)[C@@H](C)[C@H](OC(C)=O)[C@@H]1C | -5.33% (inactive)
C=CCN1CC(C(=O)N(CCCN(C)C)C(=O)NCC)CC2c3cccc4[nH]cc(c34)CC21 (stereo not drawn) | 5.12% (inactive)
CCCCCCCCCCCCCCCC[n+]1ccccc1 | -12.3% (inactive) and -82.5% (active)
C#CC1(OCC(O)CN2CCN(c3cccc(C(F)(F)F)c3)CC2)CCCCC1 (stereo not drawn) | -34.5% (inactive)
O=C(NOCC(O)CO)c1cc(Br)c(F)c(F)c1Nc1ccc(I)cc1F (stereo not drawn) | 8.99% (inactive)
C=CC(=O)Nc1ccc(OC)cc1 | 7.75% (inactive)
